Measured values published in PubChem BioAssay AID1159580 (chemical genetic matrix, 2015).
“And” between values parts separate entries of the source, which are not always exact repeats. Equal entries are not always repeated. The whole screen tested about 5,500 compounds, of which about 2,000 (36%) were called active. Another 18% or so got no clear call; they are omitted. No stated cut-off is given here; in the data, active means normalized growth mostly below about 0.91 (no sharp cut-off); inconclusive means no clear call, values can overlap the other calls; inactive means mostly above about 0.92. The list shows a part of the results.

Assay: chemical genetic growth profiling, strain panel (AID 1159580);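 further: tested at 20 µM; growth read once vehicle control cultures reached saturation at 30 °C; 1 = growth at the plate median or of vehicle wells; lower values mean less growth of the strain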
Conditions: S. cerevisiae deletion strains, growth OD

Measured: normalized growth

COC(=O)C[C@H]1C2(C)CC34OC5(C)O[C@@]6([C@H](OC)C(OC(=O)C(C)C)[C@]7(C)C(/C(=C(/OC)C(C)C)C(=O)O[C@H]7c7ccoc7)[C@@]6(O5)[C@H](OC)[C@@]3(OC)C2OC(C)=O)[C@]14C (stereo partly specified)
inactive: locus YAL013W, strain DEP1, active compounds read low 1.02 | locus YAL021C, strain ccr4, active compounds read low 1 | locus YAL026C, strain drs2, active compounds read low 0.994 | locus YAL030W, strain snc1, active compounds read low 0.984 | locus YBL061C, strain skt5, active compounds read low 0.962 | locus YBR009C, strain hhf1, active compounds read low 0.965 | locus YBR021W, strain FUR4, active compounds read low 1.02 | locus YBR023C, strain chs3, active compounds read low 0.994 | locus YBR171W, strain sec66, active compounds read low 0.989 | locus YBR229C, strain ROT2, active compounds read low 1.01 | locus YBR231C, strain swc5, active compounds read low 0.979 | locus YBR279W, strain paf1, active compounds read low 0.985 | locus YCL011C, strain gbp2, active compounds read low 0.975 | locus YCL016C, strain dcc1, active compounds read low 0.976 | locus YCL029C, strain bik1, active compounds read low 1.03 | locus YCL069W, strain vba3, active compounds read low 0.983 | locus YCR088W, strain abp1, active compounds read low 0.989 | locus YDL005C, strain med2, active compounds read low 0.972 | locus YDL035C, strain GPR1, active compounds read low 1.03 | locus YDL040C, strain nat1, active compounds read low 0.984 | locus YDL074C, strain BRE1, active compounds read low 1.04 | locus YDL101C, strain DUN1, active compounds read low 1.02 | locus YDL134C, strain PPH21, active compounds read low 1.01 | locus YDL185W, strain tfp1, active compounds read low 1.02 | locus YDL192W, strain arf1, active compounds read low 1.03 | locus YDR001C, strain nth1, active compounds read low 0.974 | locus YDR069C, strain doa4, active compounds read low 0.96 | locus YDR101C, strain arx1, active compounds read low 1.02 | locus YDR137W, strain rgp1, active compounds read low 0.95 | locus YDR159W, strain sac3, active compounds read low 1 | locus YDR162C, strain NBP2, active compounds read low 1.02 | locus YDR195W, strain ref2 0.986 | locus YDR297W, strain sur2, active compounds read low 0.967 | locus YDR318W, strain mcm21, active compounds read low 1.03 | locus YDR334W, strain swr1, active compounds read low 0.965 | locus YDR335W, strain msn5, active compounds read low 0.97 | locus YDR388W, active compounds read low 1.02 | locus YDR392W, strain spt3, active compounds read low 0.992 | locus YDR502C, strain sam2, active compounds read low 1 | locus YEL003W, strain gim4, active compounds read low 0.976 | locus YEL037C, strain rad23, active compounds read low 0.99 | locus YEL061C, strain CIN8 (second series), active compounds read low 0.978 | locus YER015W, strain faa2, active compounds read low 0.978 | locus YER016W, strain bim1, active compounds read low 0.98 | locus YER110C, active compounds read low 1.02 | locus YER111C, strain swi4, active compounds read low 0.969 | locus YER155C, strain BEM2 (second series), active compounds read low 0.967 | locus YER155C, strain BEM2, active compounds read low 1 | locus YER167W, strain BCK2, active compounds read low 1.02 | locus YFR010W, strain ubp6, active compounds read low 0.992 | locus YGL078C, strain dbp3, active compounds read low 0.994 | locus YGL086W, strain mad1, active compounds read low 1.01 | locus YGL167C, strain pmr1, active compounds read low 0.992 | locus YGL173C, strain kem1, active compounds read low 0.985 | locus YGL227W, strain vid30, active compounds read low 0.979 | locus YGL240W, strain doc1, active compounds read low 0.965 | locus YGL248W, strain PDE1, active compounds read low 1.01 | locus YGL253W, strain hxk2, active compounds read low 0.983 | locus YGR135W, strain pre9, active compounds read low 1.02 | locus YGR229C, strain SMI1, active compounds read low 0.998 | locus YGR252W, strain gcn5, active compounds read low 0.994 | locus YHR013C, strain ard1, active compounds read low 0.943 | locus YHR027C, strain rpn1, active compounds read low 0.994 | locus YHR030C, strain SLT2, active compounds read low 0.969 | locus YHR079C, strain IRE1 (second series), active compounds read low 1 | locus YHR079C, strain IRE1, active compounds read low 1 | locus YHR094C, strain hxt1, active compounds read low 1.01 | locus YHR129C, strain ARP1, active compounds read low 1.02 | locus YHR142W, strain chs7, active compounds read low 0.97 | locus YHR200W, strain rpn10, active compounds read low 1.02 | locus YIL066C, strain RNR3, active compounds read low 1.04 | locus YIL073C, strain SPO22, active compounds read low 1.02 | locus YIL125W, strain kgd1, active compounds read low 1.01 | locus YIR030C, strain dcg1, active compounds read low 1.02 | locus YJL092W, strain hpr5, active compounds read low 0.973 | locus YJL095W, strain BCK1 (second series), active compounds read low 0.995 | locus YJL095W, strain BCK1, active compounds read low 0.995 and 0.969 | locus YJL115W, strain asf1, active compounds read low 0.967 | locus YJL129C, strain trk1, active compounds read low 0.944 | locus YJL134W, strain LCB3, active compounds read low 1.01 | locus YJL154C, strain vps35, active compounds read low 0.981 | locus YJL164C, strain tpk1, active compounds read low 1.01 | locus YJL166W, strain qcr8, active compounds read low 0.99 | locus YJL168C, strain set2, active compounds read low 1.01 | locus YJL187C, strain SWE1 (second series), active compounds read low 1.01 | locus YJR043C, strain POL32, active compounds read low 1.03 | locus YJR066W, strain TOR1, active compounds read low 0.884 | locus YKL009W, strain mrt4, active compounds read low 0.959 | locus YKL068W, active compounds read low 0.998 | locus YKL085W, strain MDH1 (second series), active compounds read low 1.01 | locus YKL085W, strain MDH1, active compounds read low 1.01 | locus YKL160W, strain elf1, active compounds read low 0.987 | locus YKR001C, strain vps1, active compounds read low 0.992 | locus YKR026C, strain gcn3, active compounds read low 0.983 | locus YKR091W, strain srl3, active compounds read low 0.984 | locus YLL001W, strain dnm1, active compounds read low 0.973 | locus YLL026W, active compounds read low 0.978 | locus YLL041C, strain sdh2, active compounds read low 0.987 | locus YLR027C, strain aat2, active compounds read low 0.974 | locus YLR039C, strain RIC1, active compounds read low 0.908 | locus YLR058C, strain SHM2, active compounds read low 1.01 | locus YLR102C, strain apc9, active compounds read low 1 | locus YLR113W, strain HOG1, active compounds read low 1.01 | locus YLR221C, strain rsa3, active compounds read low 0.976 | locus YLR258W, strain gsy2, active compounds read low 0.996 | locus YLR262C, strain YPT6 (second series), active compounds read low 0.997 | locus YLR262C, strain YPT6, active compounds read low 0.754 | locus YLR268W, strain sec22, active compounds read low 1.03 | locus YLR320W, strain mms22, active compounds read low 0.988 | locus YLR342W, strain FKS1 (second series), active compounds read low 0.987 | locus YLR342W, strain FKS1, active compounds read low 0.982 | locus YLR357W, strain rsc2, active compounds read low 1.01 | locus YLR370C, strain arc18, active compounds read low 0.971 | locus YLR371W, strain rom2, active compounds read low 1.04 | locus YLR384C, strain iki3, active compounds read low 0.984 | locus YLR418C, strain cdc73, active compounds read low 1.04 | locus YML016C, strain PPZ1, active compounds read low 1.01 | locus YML032C, strain rad52, active compounds read low 1 | locus YML120C, strain ndi1, active compounds read low 0.982 | locus YML124C, strain tub3, active compounds read low 1.01 | locus YMR058W, strain fet3, active compounds read low 0.97 | locus YMR078C, strain ctf18, active compounds read low 1.01 | locus YMR125W, strain sto1, active compounds read low 0.986 | locus YMR129W, active compounds read low 0.986 | locus YMR205C, strain PFK2, active compounds read low 1 | locus YMR223W, strain ubp8, active compounds read low 1.01 | locus YMR231W, strain pep5, active compounds read low 0.975 | locus YMR307W, strain GAS1, active compounds read low 1.23 | locus YNL067W, strain RPL9B, active compounds read low 1.01 | locus YNL071W, strain lat1, active compounds read low 0.989 | locus YNL153C, strain GIM3, active compounds read low 1.03 | locus YNL183C, strain NPR1, active compounds read low 0.935 | locus YNL209W, strain ssb2, active compounds read low 0.985 | locus YNL233W, strain BNI4, active compounds read low 1.04 | locus YNL248C, strain rpa49, active compounds read low 0.977 | locus YNL250W, strain rad50, active compounds read low 1.04 | locus YNL271C, strain bni1, active compounds read low 1.02 | locus YNL298W, strain CLA4, active compounds read low 1 | locus YNL307C, strain MCK1, active compounds read low 1.02 | locus YNL322C, strain KRE1 (second series), active compounds read low 0.972 | locus YNL322C, strain KRE1, active compounds read low 1.01 | locus YNR049C, strain mso1, active compounds read low 0.96 | locus YNR052C, strain pop2, active compounds read low 1.03 | locus YOL006C, strain TOP1, active compounds read low 1.06 | locus YOL012C, strain htz1 0.933 | locus YOL147C, strain pex11, active compounds read low 1.02 | locus YOR001W, strain rrp6, active compounds read low 0.967 | locus YOR061W, strain CKA2, active compounds read low 1.04 | locus YOR069W, strain VPS5, active compounds read low 1.01 | locus YOR070C, strain gyp1, active compounds read low 1.01 | locus YOR080W, strain dia2, active compounds read low 0.964 | locus YOR083W, strain WHI5, active compounds read low 0.993 | locus YOR106W, strain vam3, active compounds read low 0.953 | locus YOR136W, strain idh2, active compounds read low 1 | locus YOR144C, strain elg1, active compounds read low 1.01 | locus YOR184W, strain ser1, active compounds read low 1.04 | locus YOR231W, strain MKK1, active compounds read low 0.955 | locus YOR265W, strain rbl2, active compounds read low 0.994 | locus YOR270C, strain vph1, active compounds read low 0.866 | locus YOR290C, strain snf2, active compounds read low 0.962 | locus YOR316C, strain cot1, active compounds read low 1 | locus YPL051W, strain arl3, active compounds read low 1 | locus YPL078C, strain atp4, active compounds read low 0.964 | locus YPL106C, strain sse1, active compounds read low 1.02 | locus YPL240C, strain hsp82, active compounds read low 0.988 | locus YPL256C, strain CLN2, active compounds read low 0.966 | locus YPR119W, strain clb2, active compounds read low 1 | locus YPR141C, strain kar3, active compounds read low 1.02 | locus YPR163C, strain tif3, active compounds read low 1.02 | locus YPR167C, strain met16, active compounds read low 1.01 | strain wtn01, active compounds read low 0.995
